# BAZ2B inh: inhibitors of human BAZ2B bromodomain | AID 504333 | 4.4% of 360,000 active | Potency, µM (highest dose often 114 µM), most hits filed as inhibitors | AlphaScreen BAZ2B-H3K14Ac peptide displacement; further: nearly all actives have a fitted effect of over 60% in size
#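 Protein-peptide AlphaScreen: BAZ2B 50 nM, b-H3K14Ac 50 nM, 1x PBS pH 7.4 + 0.01% Tween-20. Preincubation 30 min RT; cpd 30 min RT (top 110 uM); beads 20 min RT, light-protected.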
# L3MBTL1 block: L3MBTL1 (human) inhibition; 0.66% of 230,000 active; AlphaScreen L3MBTL1–H3K9me1 peptide binding; Q9Y468; Potency, µM (top dose mostly 57.1 µM), most hits filed as inhibitors; further: nearly all actives have a fitted effect of over 60% in size
#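 L3MBTL1 50 nM + b-AHA-H3(1-15)K9me1 75 nM, 30 min RT; compound added, 30 min RT; streptavidin donor/Ni-chelate acceptor beads 10 ug/mL each final, 30 min RT dark; AlphaScreen read.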
# JMJD2A Tudor inh: JMJD2A Tudor domain (human) inhibition. O75164. AlphaScreen JMJD2A-Tudor / H3K4me3 peptide binding. Potency, µM (highest dose often 114 µM), hits mostly inhibitors. 4.4% of 390,000 active; further: nearly all actives have a fitted effect of over 50% in size
# HP1b binding inh: blocks HP1-beta chromodomain binding to methylated histone tails; P83916; AlphaScreen HP1-beta / biotin-H3K9me3 peptide binding; Potency, µM (titrated, usually from 114 µM), hits mostly inhibitors; 0.56% of 390,000 active; AID 540317; further: nearly all actives have a fitted effect of over 70% in size
# Target sequence (P83916 whole entry, looked up): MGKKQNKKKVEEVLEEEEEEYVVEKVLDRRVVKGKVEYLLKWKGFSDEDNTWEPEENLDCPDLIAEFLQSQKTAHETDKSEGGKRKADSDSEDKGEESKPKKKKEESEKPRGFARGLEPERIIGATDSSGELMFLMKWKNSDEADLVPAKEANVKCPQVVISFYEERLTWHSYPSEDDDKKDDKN
#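 HP1-beta protein (50 nM final) preincubated 30 min at room temperature with biotinylated H3(1-18)K9me3 peptide (50 nM) in PBS pH 7.4, 0.01% Tween-20, then compound added for 30 min. AlphaScreen streptavidin donor/nickel chelate acceptor beads (10 ug/mL final), 30 min dark, luminescence read.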
# JMJD2E inh: JMJD2E (human) inhibition. B2RXH2. JMJD2E catalytic domain, FDH-coupled NADH fluorescence (FDH is formaldehyde dehydrogenase). Potency, µM (series often up to 57.1 µM), most hits filed as inhibitors. 1.6% of 230,000 active; active means well fitted inhibition curve with a large enough effect, not every such curve was filed as active; inconclusive means small, poorly fitted or top-dose-only effect, or another doubt; inactive means no such curve, though single readings can be large or run the other way; further: nearly all actives have a fitted effect of over 50% in size
# PI5P4Ka inh: inhibitors of human PI5P4K alpha. P48426. PI5P4Kalpha enzyme, ADP-Glo luminescence, 60 min; stronger effect = lower value. max response, %. 1.2% of 330,000 active; active means max response of -50% or lower; inconclusive means between -30% and -50%; inactive means -30% or higher; further: value at the top dose of about 77 µM
# Target sequence (P48426 whole entry, looked up): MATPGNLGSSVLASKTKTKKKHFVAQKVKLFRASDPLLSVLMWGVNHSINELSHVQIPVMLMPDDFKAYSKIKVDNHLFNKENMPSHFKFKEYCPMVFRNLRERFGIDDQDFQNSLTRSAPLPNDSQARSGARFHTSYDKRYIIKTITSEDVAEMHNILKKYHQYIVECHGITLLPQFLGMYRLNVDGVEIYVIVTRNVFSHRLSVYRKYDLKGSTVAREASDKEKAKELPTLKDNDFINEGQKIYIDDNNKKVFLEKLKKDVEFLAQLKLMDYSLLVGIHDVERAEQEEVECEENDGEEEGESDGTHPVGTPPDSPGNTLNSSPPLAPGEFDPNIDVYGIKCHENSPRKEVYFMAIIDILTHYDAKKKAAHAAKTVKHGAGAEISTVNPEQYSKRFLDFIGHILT
#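 Compounds were pin-transferred onto PI5P4Kalpha and substrate in HEPES pH 7.4 buffer with EGTA, CHAPS and 5% DMSO. ATP (5 microM final) started the reaction, which ran 60 minutes at room temperature before ADP-Glo detection.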
# Numbers stand for hits; . = inactive; ? = inconclusive; / = not tested or not shown; ! = not confirmed by another sample. An excerpt weighted towards active compounds, which were near 5.7% of everything screened. Unless noted, the call rests on the fitted dose curve; in most records, active means well fitted inhibition curve with a large enough effect; inconclusive means small, poorly fitted or top-dose-only effect; inactive means no such curve, though single readings can be large or run the other way.
SMILES,BAZ2B inh,L3MBTL1 block,JMJD2A Tudor inh,HP1b binding inh,JMJD2E inh,PI5P4Ka inh
CCC(C)NC(=O)CSc1nc2c(sc3ccccc32)c(=O)n1CCc1ccccc1 (configuration not stated),.,/,.,.,/,/
CCCCC1=CC2=CC(=O)C(C)(OC(=O)CC)C(=O)C2=CN1Cc1ccc2c(c1)OCO2 (configuration not stated),.,/,?,.,17.8µM!,.
O=C(CSc1ccc2nnc(-c3cccnc3)n2n1)NCc1ccc2c(c1)OCO2,.,.,56µM,.,.,.
COc1ccc(NC(=O)CSc2oc(-c3ccco3)nc2S(=O)(=O)c2ccc(C)cc2)c(OC)c1,.,/,.,.,/,/
O=C(COc1ccc([N+](=O)[O-])cc1)Nc1nc2c(s1)CCCC2,.,/,.,.,/,/
C=CCc1cc(OC)ccc1OCCN1CC(C)OC(C)C1 (configuration not stated),28µM,.,5µM,?,/,.
COC(=O)C1=C(C(=O)OC)C(C(=O)OC)N2C=CC=CC2=C1C(=O)OC (configuration not stated),/,/,/,/,/,.
O=C(O)c1ccc2c(c1)S(=O)(=O)c1cc(Cl)ccc1C2=O,.,.,.,.,/,-52
CC(C)(C)OC(=O)N1CCC(c2c(C(=O)N3CCN(C(=O)c4ccco4)CC3)cnn2-c2ccccc2Cl)CC1,.,/,.,.,/,/
COc1ccccc1/C=C/C=N/n1c(-c2cc(C)[nH]n2)n[nH]c1=S,?,.,7.94µM,.,?,.
Cc1ccc(-c2nc3c4cnn(-c5cc(Cl)ccc5Cl)c4ncn3n2)cc1,.,/,.,.,/,/
COc1ccc(Oc2nnc(-c3ccc(C)cc3)c3ccccc23)cc1,.,.,.,.,.,/
CCOc1ccc(N(CC(=O)Nc2ccc(OC)cc2)S(=O)(=O)c2ccc(Cl)cc2)cc1,.,/,.,.,/,/
CCOC(=O)c1sc2ccccc2c1S(=O)(=O)Nc1ccc(C(C)=O)cc1,?,/,.,.,/,/
Cc1ccc(-n2nc(CO)c(C(=O)NC(C)c3ccccc3)n2)cc1C (configuration not stated),.,/,.,.,/,/
COC(=O)C1=C(C)N(CCc2ccccc2)C(=O)/C1=C\c1ccco1,35µM,?,40µM,.,.,.
CCc1nnc2n1N(C(C)=O)C(c1ccc(C(C)(C)C)cc1)=C(C(C)=O)S2,.,/,.,.,/,/
O=C/C=C/c1c(-c2ccccc2)cc2oc3ccccc3cc1-2,3.55µM,/,6.31µM,6.31µM,/,?
CC(C)n1cc(/C=N/Nc2ccc(Cl)c(C(=O)O)c2)c2ccccc21,44.7µM,.,/,/,/,/
O=C(CCC(=O)Nc1ccc(F)cc1)N/N=C/c1cc([N+](=O)[O-])ccc1O,.,.,.,.,7.1µM,.
O=C(Cc1c[nH]c2ccccc12)NCc1ccco1,50µM,.,.,.,.,.
Cc1ccc(C(C)C)c(OCCNCc2ccccc2)c1,?,.,28µM,.,/,.
O=C(Nc1ccc(Br)cc1Cl)c1cnccn1,.,/,50µM,.,.,/
COc1ccc(NC(=S)NC(NC(=O)CCl)C(Cl)(Cl)Cl)c([N+](=O)[O-])c1 (configuration not stated),?,.,?,?,.,-55.2
CC1CN(CCOCCSc2ccc(Cl)cc2)CC(C)O1 (configuration not stated),50µM,.,8.9µM,?,/,.
SMILES,BAZ2B inh,L3MBTL1 block,JMJD2A Tudor inh,HP1b binding inh,JMJD2E inh,PI5P4Ka inh
Cc1cccc(NC(=S)c2nc3ccccc3s2)c1,8.9µM,?,50µM,28µM,.,.
COC(=O)[C@@]12CCCCN1[C@H](c1ccc(-c3ccccc3)cc1)[C@H]1C(=O)N(C)C(=O)[C@H]12,.,.,.,.,/,.
O=c1[nH]c2ccccc2nc1NCc1ccccc1,.,.,.,.,/,.
CCOC(=O)c1ccccc1NC(=O)c1ccc2c(SCC(=O)O)c3c(nc2c1)CCCC3,50.1µM,/,.,.,/,.
O=C(CCN1CCN(c2ccccc2F)CC1)c1ccc(Br)cc1,.,.,.,.,25µM,.
CCCCC(=O)Nc1nc2c(OC)ccc(OC)c2s1,.,/,.,.,.,.
CCOC(=O)COc1ccc(C2CC(C)=NN2c2ccccc2)cc1 (configuration not stated),.,/,.,.,.,.
Cc1ccc(OCCC(=O)N2CCN(c3ccc(O)cc3)CC2)cc1,.,.,14µM,.,.,.
C=CCN(CC=C)C(=S)NC(=O)/C=C/c1ccccc1,.,.,22µM,?,.,.
CCC(CC)C(=O)Nc1cccc(-c2nc3ncccn3c2C)c1,.,/,.,.,/,/
Cc1cc(O)c(CN2CCN(c3ccccc3)CC2)c2oc(=O)cc(C)c12,.,/,.,.,/,/
O=C(COc1cccc(Oc2ccccc2)c1)Nc1ncccn1,.,.,.,.,.,.
CCN(C(=O)CSc1nnc(-c2cc(OC)c(OC)c(OC)c2)o1)c1ccccc1,56µM,/,?,.,/,/
Cc1ccc2c(=O)n3c(nc2c1)C(Cc1ccc(O)cc1)NC(=O)c1cc2ccccc2cc1-3 (configuration not stated),/,/,/,/,/,.
Cc1c2cnn(CC(=O)NCc3ccc(F)cc3)c(=O)c2c(C)n1Cc1ccccc1Cl,.,/,.,.,/,/
CCc1ccc(S(=O)(=O)c2nnn3c2nc(NCCC(C)C)c2cc(Cl)ccc23)cc1,.,/,.,.,/,/
CCC(CO)Oc1cc(NCc2ccccc2Cl)c2ncn(C(C)C)c2c1 (configuration not stated),?,.,50µM,.,/,.
CCOC(=O)CNC(=O)CSc1nnc(SCC(=O)NCC(=O)OCC)s1,.,.,.,.,.,/
CCC(C(=O)Nc1cccc(C#N)c1)n1nc(-c2ccccc2)ccc1=O (configuration not stated),.,/,.,.,/,/
COc1ccccc1-c1nnc(NC(=O)CCS(=O)(=O)c2ccc(F)cc2)o1,/,/,/,/,/,.
CC(NC(=O)OC(C)(C)C)C(=O)Oc1cc2oc(=O)cc(-c3ccccc3)c2cc1Cl (configuration not stated),.,.,.,.,?,-69
COc1ccccc1-n1cc(-c2ccc(Br)cc2)[nH]c1=S,.,/,?,.,/,.
